The target in assay [1] is human Retinoic Acid Receptor beta (RARb), RARB (gene 5915) (UniProt P10826). The experiment in a line: ATG_RARb_TRANS: Attagene TRANS-FACTORIAL HepG2 Assay for human Retinoic Acid Receptor beta (AID 2283004). In short, it runs like this:
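Transient transfection of HepG2 with multiple reporter units → chemical dosing, 24 h → total RNA isolation → RT with oligo(dT) → reporter-specific PCR, 6-FAM primer extension, HpaI digest → capillary electrophoresis. Positive direction vs DMSO control.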

Assay [2] addresses Retinoic acid receptor alpha (Homo sapiens) (UniProt P10276). The experiment in a line: ATG_RARa_TRANS: Attagene TRANS-FACTORIAL HepG2 Assay for human Retinoic Acid Receptor alpha (RARa) (AID 2283005). In short, it runs like this: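 Reporter transcripts, measured by RT-PCR with fluorescent labeling and capillary electrophoresis after 24 h dosing, reflect activity of an exogenous human RARa–GAL4 fusion in transiently transfected HepG2. Fitted for increase relative to DMSO.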

The target of assay [3] is Peroxisome proliferator-activated receptor gamma (Homo sapiens) (UniProt P37231). The experiment in a line: ATG_PPARg_TRANS: Attagene TRANS-FACTORIAL HepG2 Assay for human Peroxisome Proliferator-activated Receptor-gamma (PPARg) (AID 2283007). The essentials: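 HepG2 cells transiently transfected with multiplexed GAL4-UAS reporter units and exogenous chimeric NR-Gal4 proteins; reporter mRNA quantified after 24 h compound exposure by RT-PCR, fluorescent labelling, HpaI digestion and capillary electrophoresis; gain-of-signal fitted versus DMSO baseline.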
Sequence of Peroxisome proliferator-activated receptor gamma (Homo sapiens) (P37231 whole entry, looked up, the tested form may be a part): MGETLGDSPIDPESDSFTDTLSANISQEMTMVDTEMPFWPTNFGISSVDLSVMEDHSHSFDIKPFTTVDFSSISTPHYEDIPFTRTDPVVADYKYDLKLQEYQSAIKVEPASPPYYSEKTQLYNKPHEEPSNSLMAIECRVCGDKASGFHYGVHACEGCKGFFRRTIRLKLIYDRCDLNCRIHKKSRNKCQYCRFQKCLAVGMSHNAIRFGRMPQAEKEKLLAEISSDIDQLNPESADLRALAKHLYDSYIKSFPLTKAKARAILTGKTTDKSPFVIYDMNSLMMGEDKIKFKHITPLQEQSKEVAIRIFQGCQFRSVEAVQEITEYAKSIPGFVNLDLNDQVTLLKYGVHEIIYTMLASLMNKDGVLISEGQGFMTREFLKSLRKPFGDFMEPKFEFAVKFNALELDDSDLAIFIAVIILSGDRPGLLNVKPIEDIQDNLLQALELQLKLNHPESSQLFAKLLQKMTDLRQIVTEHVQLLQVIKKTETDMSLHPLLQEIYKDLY

Assay [4] addresses Nuclear receptor subfamily 1 group I member 2 (Homo sapiens) (UniProt O75469). The experiment in a line: ATG_PXR_TRANS: Attagene TRANS-FACTORIAL HepG2 Assay for human Pregnane X Receptor (PXR) (AID 2283008). The essentials: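 Read-out is fluorescence of labelled reporter cDNA fragments separated by capillary electrophoresis after RT-PCR and HpaI digestion. Source: HepG2 cells carrying PXR-GAL4/UAS reporter constructs, treated 24 h; activity fitted upward relative to DMSO.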

Assay [5] has as its target human Retinoic Acid Receptor gamma (RARg), RARG (gene 5916) (UniProt P13631). The experiment in a line: ATG_RARg_TRANS: Attagene TRANS-FACTORIAL HepG2 Assay for human Retinoic Acid Receptor gamma (RARg) (AID 2283009). In short, it runs like this:
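HepG2, RARg-GAL4 TRANS system, 24 h exposure; reporter mRNA by RT-PCR + CE fluorescence; increase over DMSO.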

Assay [6] deals with human Retinoid X Receptor beta (RXRb), RXRB (gene 6257) (UniProt P28702). The experiment in a line: ATG_RXRb_TRANS: Attagene TRANS-FACTORIAL HepG2 Assay for human Retinoid X Receptor beta (RXRb) (AID 2283013). In short, it runs like this: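 Multiplexed TRANS reporter assay in HepG2; 24 h dosing; reporter mRNA by RT-PCR/CE fluorescence; gain-of-signal relative to DMSO.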
Sequence of human Retinoid X Receptor beta (RXRb), RXRB (gene 6257) (P28702 whole entry, looked up): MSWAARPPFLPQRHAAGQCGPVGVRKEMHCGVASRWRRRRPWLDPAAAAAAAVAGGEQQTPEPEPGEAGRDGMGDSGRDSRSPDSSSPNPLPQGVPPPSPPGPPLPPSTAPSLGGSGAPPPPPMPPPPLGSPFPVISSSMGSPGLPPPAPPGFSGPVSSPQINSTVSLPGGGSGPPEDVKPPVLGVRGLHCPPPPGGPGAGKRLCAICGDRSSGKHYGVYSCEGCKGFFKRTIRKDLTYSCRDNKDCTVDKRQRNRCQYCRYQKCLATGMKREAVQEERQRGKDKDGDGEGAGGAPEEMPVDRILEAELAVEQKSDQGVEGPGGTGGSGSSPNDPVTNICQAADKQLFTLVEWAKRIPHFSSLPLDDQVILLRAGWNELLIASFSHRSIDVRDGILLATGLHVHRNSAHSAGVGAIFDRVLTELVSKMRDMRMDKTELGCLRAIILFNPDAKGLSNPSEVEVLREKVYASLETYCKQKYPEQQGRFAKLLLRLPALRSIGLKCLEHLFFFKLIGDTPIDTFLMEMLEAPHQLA
Assay [7] deals with human Thyroid Receptor alpha (THRa1), THRA (gene 7067) (UniProt P10827). The experiment in a line: ATG_THRa1_TRANS: Attagene TRANS-FACTORIAL HepG2 Assay for human Thyroid Receptor alpha (THRa1) (AID 2283014). The essentials:
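Reporter transcript induction, read by capillary electrophoresis of 6-FAM-labelled RT-PCR products, reflects activity of a transfected THRa1-Gal4 fusion in HepG2 liver cells. Cells were dosed for 24 h; activity was fitted in the positive direction against DMSO.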

Assay [8] deals with human Vitamin D Receptor (VDR), VDR (gene 7421) (UniProt P11473). The experiment in a line: ATG_VDR_TRANS: Attagene TRANS-FACTORIAL HepG2 Assay for human Vitamin D Receptor (VDR) (AID 2283022). The essentials:
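Steps: transfect HepG2 with GAL4-UAS-driven reporter constructs; dose compounds 24 h; isolate RNA, reverse-transcribe, PCR-amplify with 6-FAM-labelled primer extension and HpaI digestion; quantify fragments by capillary electrophoresis relative to DMSO.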

Assay [9] can be described thus: BSK_3C_Proliferation: Cell Proliferation Assessment in the BioMAP Diversity Plus: 3C Assay (AID 2283006; active = hit-call score of the fitted dose curve at least 0.9, where 1 is the maximum; inactive = score below 0.9;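 as to AC50: potency may reflect either rise or fall in cell number versus DMSO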). The settings on record: primary human endothelial cells (HUVEC). The essentials:
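Proliferation of human vascular endothelial primary cells after 48 h dosing, quantified as SRB-stained protein at 560 nm relative to DMSO.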

The target of assay [10] is human RAR-related Orphan Receptor beta (RORb), RORB (gene 6096) (UniProt Q92753). The experiment in a line: ATG_RORb_TRANS: Attagene TRANS-FACTORIAL HepG2 Assay for human RAR-related Orphan Receptor beta (RORb) (AID 2283010). The essentials:
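In this TRANS-format test, human HepG2 cells express chimeric NR-Gal4 fusion proteins driving GAL4-UAS reporters. After 24 h dosing, reporter transcripts are measured by fluorescent RT-PCR/capillary electrophoresis, with DMSO as negative control.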

For assay [11], the target named is human RAR-related Orphan Receptor gamma (RORg), RORC (gene 6097) (UniProt P51449). The experiment in a line: ATG_RORg_TRANS: Attagene TRANS-FACTORIAL HepG2 Assay for human RAR-related Orphan Receptor gamma (RORg) (AID 2283011). In short, it runs like this:
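First, HepG2 liver cells were transfected with GAL4-UAS-driven reporter constructs and the RORg-Gal4 fusion. Next, they were treated with chemical for 24 h. Finally, reporter mRNA was quantified by RT-PCR and capillary electrophoresis, with upward activity fitted against DMSO.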

Assay [12] has as its target Retinoic acid receptor RXR-alpha (Homo sapiens) (UniProt P19793). The experiment in a line: ATG_RXRa_TRANS: Attagene TRANS-FACTORIAL HepG2 Assay for human Retinoid X Receptor alpha (RXRa) (AID 2283012). In short, it runs like this:
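Cells (HepG2) carried transiently transfected GAL4-responsive reporter units. Following a 24 h chemical incubation, reporter mRNA induction was read via RT-PCR fragment analysis; DMSO served as negative control and baseline.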

Read-out in assay [13]: E-selectin (Homo sapiens) (UniProt P16581)
The experiment in a line: BSK_3C_Eselectin: BioMAP Diversity Plus: 3C Assay for Eselectin Biomarker Activity (AID 2283015; active = hit-call score of the fitted dose curve at least 0.9, where 1 is the maximum; inactive = score below 0.9;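 as to outcome: cell surface E-selectin protein quantified by ELISA 24 h after dosing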). The settings on record: primary human endothelial cells (HUVEC); actives raise or lower the signal. The essentials: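 ELISA read-out of E-selectin on endothelial monolayers after 24 h chemical treatment. Human umbilical vein primary cells served as the system, with DMSO defining baseline activity for bidirectional fitting.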

Read-out in assay [14]: Interleukin-1 alpha (IL1a), IL1A (gene 3552)
The experiment in a line: BSK_BE3C_IL1a: BioMAP Diversity Plus: BE3C Assay for Interleukin-1 alpha (IL1a) Biomarker Activity (AID 2283016; active = hit-call score of the fitted dose curve at least 0.9, where 1 is the maximum; inactive = score below 0.9). The settings on record: primary human bronchial epithelial cells; actives raise or lower the signal. The essentials:
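Cultures of primary human bronchial epithelial cells receive test chemical. After 24 h, IL-1a is quantified by ELISA, while parallel wells are fixed in TCA and SRB-stained for total protein. Changes in either direction are fitted relative to DMSO.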

Read-out in assay [15]: Monocyte Chemoattractant Protein-1 (MCP1), CCL2 (gene 6347)
The experiment in a line: BSK_3C_MCP1: BioMAP Diversity Plus: 3C Assay for Monocyte Chemoattractant Protein-1 (MCP1) Biomarker Activity (AID 2283017; active = hit-call score of the fitted dose curve at least 0.9, where 1 is the maximum; inactive = score below 0.9). To be noted: primary human endothelial cells (HUVEC); actives raise or lower the signal. In short, it runs like this:
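ELISA read-out of MCP-1 from human umbilical vein endothelial cell cultures harvested 24 h post-dosing. Gain or loss of signal was fitted relative to DMSO.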

Read-out in assay [16]: Monocyte Chemoattractant Protein-1 (MCP1), CCL2 (gene 6347)
The experiment in a line: BSK_4H_MCP1: BioMAP Diversity Plus: 4H Assay for Monocyte Chemoattractant Protein-1 (MCP1) Biomarker Activity (AID 2283018; active = hit-call score of the fitted dose curve at least 0.9, where 1 is the maximum; inactive = score below 0.9). To be noted: primary human endothelial cells (HUVEC); actives raise or lower the signal. The essentials: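 Readout: MCP-1 ELISA on compound-treated HUVEC, sampled 24 h post-dosing. Baseline and negative control DMSO; bidirectional fit. Overt toxicity checked alongside by sulforhodamine B protein staining at time of biomarker measurement.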

Read-out in assay [17]: Human Leukocyte Antigen - DR isotype (HLADR), HLA-DRA (gene 3122)
The experiment in a line: BSK_3C_HLADR: BioMAP Diversity Plus: 3C Assay for Human Leukocyte Antigen - DR isotype (HLADR) Biomarker Activity (AID 2283019; active = hit-call score of the fitted dose curve at least 0.9, where 1 is the maximum; inactive = score below 0.9). The settings on record: primary human endothelial cells (HUVEC); actives raise or lower the signal. In short, it runs like this: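 ELISA readout of surface HLA-DR on human umbilical vein endothelium, taken 24 h after chemical treatment. Gain- and loss-of-signal were both fitted relative to DMSO.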

Read-out in assay [18]: Monokine induced gamma interferon (MIG), CXCL9 (gene 4283)
The experiment in a line: BSK_3C_MIG: BioMAP Diversity Plus: 3C Assay for Monokine induced gamma interferon (MIG) Biomarker Activity (AID 2283021; active = hit-call score of the fitted dose curve at least 0.9, where 1 is the maximum; inactive = score below 0.9;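 as to AC50: MIG protein level measured by immunoassay in the treated endothelial cultures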). The settings on record: primary human endothelial cells (HUVEC); actives raise or lower the signal. In short, it runs like this:
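After 24 h of treatment, human umbilical vein endothelial cultures (3C system) had their MIG biomarker level determined by ELISA, with DMSO serving as negative control.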

A short description of assay [19]: BSK_3C_SRB: Viability Assessment in the BioMAP Diversity Plus: 3C Assay (AID 2283023; active = hit-call score of the fitted dose curve at least 0.9, where 1 is the maximum; inactive = score below 0.9;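 also: fitted both ways against DMSO so a hit may be signal rise or drop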). The settings on record: primary human endothelial cells (HUVEC). The essentials: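 Absorbance at 560 nm of sulforhodamine B-stained (0.1%) total protein served as a cytotoxicity readout in human umbilical vein endothelial cells, 24 h after chemical treatment. Signal was fitted bidirectionally relative to DMSO.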

Read-out in assay [20]: Interleukin-8 (IL8), CXCL8 (gene 3576)
The experiment in a line: BSK_3C_IL8: BioMAP Diversity Plus: 3C Assay for Interleukin-8 (IL8) Biomarker Activity (AID 2283020; active = hit-call score of the fitted dose curve at least 0.9, where 1 is the maximum; inactive = score below 0.9). The settings on record: primary human endothelial cells (HUVEC); actives raise or lower the signal. The essentials: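 Human vascular endothelial cells (umbilical vein) in the 3C system; IL-8 level detected by ELISA at 24 h post-dose, with DMSO as baseline.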

“And” between values parts separate entries of the source, which are not always exact repeats. Equal entries are not always repeated. Results filed as inconclusive are left out. A structure can be active in one record and inactive in another. The source made the active and inactive calls. The calls were made as follows, unless noted: active = hit-call score of the fitted dose curve at least 0.9, where 1 is the maximum; inconclusive = response in the unintended direction; inactive = score below 0.9.

As a reminder, the AC50 is the midpoint of the concentration-response curve, whichever way the signal moves.

Sequence of human Retinoic Acid Receptor gamma (RARg), RARG (gene 5916) (P13631 whole entry, looked up, the tested form may be a part): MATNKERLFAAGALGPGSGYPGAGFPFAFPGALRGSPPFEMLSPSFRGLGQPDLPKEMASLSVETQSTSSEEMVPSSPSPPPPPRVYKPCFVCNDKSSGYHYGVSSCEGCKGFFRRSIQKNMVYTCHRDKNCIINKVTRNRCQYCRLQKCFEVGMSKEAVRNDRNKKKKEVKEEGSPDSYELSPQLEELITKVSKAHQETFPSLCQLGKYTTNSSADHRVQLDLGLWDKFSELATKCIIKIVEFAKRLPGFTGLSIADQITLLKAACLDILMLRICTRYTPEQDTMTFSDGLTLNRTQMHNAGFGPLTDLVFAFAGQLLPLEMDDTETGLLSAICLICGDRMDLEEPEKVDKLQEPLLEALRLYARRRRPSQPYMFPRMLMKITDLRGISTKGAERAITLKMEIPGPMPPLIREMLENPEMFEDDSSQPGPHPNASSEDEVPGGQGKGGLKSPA
Sequence of E-selectin (Homo sapiens) (P16581 whole entry, looked up): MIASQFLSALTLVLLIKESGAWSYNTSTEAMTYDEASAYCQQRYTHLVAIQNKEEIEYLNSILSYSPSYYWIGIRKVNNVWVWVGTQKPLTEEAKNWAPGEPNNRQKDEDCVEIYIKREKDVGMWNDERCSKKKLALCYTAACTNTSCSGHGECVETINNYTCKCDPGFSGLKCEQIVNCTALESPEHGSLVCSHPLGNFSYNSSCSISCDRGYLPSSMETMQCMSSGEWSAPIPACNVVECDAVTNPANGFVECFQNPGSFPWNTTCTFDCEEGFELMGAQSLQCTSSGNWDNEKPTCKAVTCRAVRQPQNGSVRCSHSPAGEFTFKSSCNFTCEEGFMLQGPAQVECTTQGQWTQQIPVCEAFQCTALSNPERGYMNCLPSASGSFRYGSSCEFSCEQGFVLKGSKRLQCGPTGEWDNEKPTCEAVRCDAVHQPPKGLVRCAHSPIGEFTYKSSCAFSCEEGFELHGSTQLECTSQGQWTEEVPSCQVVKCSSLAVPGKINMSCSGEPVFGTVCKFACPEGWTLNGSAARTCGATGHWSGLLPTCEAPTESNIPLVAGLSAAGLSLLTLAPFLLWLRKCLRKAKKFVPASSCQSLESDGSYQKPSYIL
Sequence of Retinoic acid receptor alpha (Homo sapiens) (P10276 whole entry, looked up, the tested form may be a part): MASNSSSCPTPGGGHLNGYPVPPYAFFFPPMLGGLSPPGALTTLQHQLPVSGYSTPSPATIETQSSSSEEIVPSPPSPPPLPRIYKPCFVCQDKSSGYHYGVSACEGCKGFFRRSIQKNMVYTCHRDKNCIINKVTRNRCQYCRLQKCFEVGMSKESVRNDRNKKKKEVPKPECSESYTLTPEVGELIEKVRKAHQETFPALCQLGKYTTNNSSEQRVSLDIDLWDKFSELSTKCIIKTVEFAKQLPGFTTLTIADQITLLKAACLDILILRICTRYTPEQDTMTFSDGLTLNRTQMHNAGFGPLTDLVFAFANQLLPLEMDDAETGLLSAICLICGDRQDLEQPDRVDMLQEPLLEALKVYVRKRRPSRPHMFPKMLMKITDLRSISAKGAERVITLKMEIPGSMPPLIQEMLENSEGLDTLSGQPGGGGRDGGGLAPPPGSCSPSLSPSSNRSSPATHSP
Sequence of human Vitamin D Receptor (VDR), VDR (gene 7421) (P11473 whole entry, looked up, the tested form may be a part): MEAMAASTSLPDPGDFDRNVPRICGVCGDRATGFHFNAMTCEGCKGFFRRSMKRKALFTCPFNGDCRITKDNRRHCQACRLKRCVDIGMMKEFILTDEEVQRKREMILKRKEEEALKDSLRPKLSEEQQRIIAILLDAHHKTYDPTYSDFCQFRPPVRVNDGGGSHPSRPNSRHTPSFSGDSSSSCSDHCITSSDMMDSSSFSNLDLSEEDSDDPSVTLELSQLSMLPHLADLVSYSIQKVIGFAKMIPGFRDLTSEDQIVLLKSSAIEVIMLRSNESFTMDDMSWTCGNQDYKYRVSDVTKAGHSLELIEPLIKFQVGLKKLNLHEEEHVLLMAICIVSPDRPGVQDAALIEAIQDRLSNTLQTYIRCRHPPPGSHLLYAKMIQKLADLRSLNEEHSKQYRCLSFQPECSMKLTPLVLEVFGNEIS
Sequence of Retinoic acid receptor RXR-alpha (Homo sapiens) (P19793 whole entry, looked up, the tested form may be a part): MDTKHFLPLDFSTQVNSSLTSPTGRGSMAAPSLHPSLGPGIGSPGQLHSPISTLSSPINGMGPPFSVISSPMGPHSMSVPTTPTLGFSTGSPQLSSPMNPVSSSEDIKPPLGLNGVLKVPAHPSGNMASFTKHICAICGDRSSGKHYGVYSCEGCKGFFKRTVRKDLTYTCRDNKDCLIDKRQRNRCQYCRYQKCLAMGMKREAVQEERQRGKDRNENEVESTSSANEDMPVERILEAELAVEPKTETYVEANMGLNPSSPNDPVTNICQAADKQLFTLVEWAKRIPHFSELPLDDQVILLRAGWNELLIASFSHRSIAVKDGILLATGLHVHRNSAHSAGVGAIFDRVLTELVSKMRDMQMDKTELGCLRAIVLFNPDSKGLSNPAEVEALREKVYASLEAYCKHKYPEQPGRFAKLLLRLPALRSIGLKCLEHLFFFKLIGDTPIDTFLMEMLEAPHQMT
Sequence of human Thyroid Receptor alpha (THRa1), THRA (gene 7067) (P10827 whole entry, looked up, the tested form may be a part): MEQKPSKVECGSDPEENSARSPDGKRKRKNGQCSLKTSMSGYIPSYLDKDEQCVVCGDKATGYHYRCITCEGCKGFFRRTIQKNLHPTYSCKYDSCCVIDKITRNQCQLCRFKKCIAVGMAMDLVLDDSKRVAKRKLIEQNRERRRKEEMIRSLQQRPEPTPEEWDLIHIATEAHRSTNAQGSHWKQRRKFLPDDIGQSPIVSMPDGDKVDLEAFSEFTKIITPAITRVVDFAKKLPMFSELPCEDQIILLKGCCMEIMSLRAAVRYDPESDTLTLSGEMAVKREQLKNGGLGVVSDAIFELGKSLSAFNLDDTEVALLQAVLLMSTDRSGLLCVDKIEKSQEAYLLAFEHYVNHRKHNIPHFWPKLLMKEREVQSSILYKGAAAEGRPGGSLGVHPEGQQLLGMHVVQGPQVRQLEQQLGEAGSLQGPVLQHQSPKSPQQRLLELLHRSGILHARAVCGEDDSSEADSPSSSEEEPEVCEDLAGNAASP
Sequence of human RAR-related Orphan Receptor beta (RORb), RORB (gene 6096) (Q92753 whole entry, looked up, the tested form may be a part): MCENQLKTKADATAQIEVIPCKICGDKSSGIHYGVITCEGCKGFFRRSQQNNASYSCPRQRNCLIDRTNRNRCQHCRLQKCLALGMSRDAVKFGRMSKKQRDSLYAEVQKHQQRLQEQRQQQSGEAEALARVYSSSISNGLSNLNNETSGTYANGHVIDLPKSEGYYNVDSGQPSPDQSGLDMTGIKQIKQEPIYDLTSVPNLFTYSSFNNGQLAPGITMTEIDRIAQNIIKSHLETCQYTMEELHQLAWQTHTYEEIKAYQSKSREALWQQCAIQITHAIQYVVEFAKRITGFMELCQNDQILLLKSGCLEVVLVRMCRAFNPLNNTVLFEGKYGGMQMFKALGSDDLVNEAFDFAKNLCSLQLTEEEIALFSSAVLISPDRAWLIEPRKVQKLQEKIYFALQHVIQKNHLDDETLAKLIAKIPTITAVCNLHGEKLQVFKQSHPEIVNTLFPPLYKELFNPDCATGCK
Sequence of Nuclear receptor subfamily 1 group I member 2 (Homo sapiens) (O75469 whole entry, looked up, the tested form may be a part): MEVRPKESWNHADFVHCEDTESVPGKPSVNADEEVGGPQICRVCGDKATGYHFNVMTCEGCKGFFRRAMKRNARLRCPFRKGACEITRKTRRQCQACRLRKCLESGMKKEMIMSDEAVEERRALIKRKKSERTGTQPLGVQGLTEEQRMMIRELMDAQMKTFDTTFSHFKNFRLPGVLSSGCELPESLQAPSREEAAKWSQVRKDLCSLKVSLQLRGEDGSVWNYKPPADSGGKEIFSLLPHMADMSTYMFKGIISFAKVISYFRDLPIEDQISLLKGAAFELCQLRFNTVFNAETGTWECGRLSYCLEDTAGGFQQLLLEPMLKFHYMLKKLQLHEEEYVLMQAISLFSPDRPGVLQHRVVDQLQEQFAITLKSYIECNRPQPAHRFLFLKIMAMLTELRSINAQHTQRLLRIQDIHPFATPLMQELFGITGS

With `C1CCC(NC2CCCCC2)CC1`, the compound was called inactive in [1], in assay [2], in assay [3], in assay [4], in assay [5] and in assay [6]. Also, the compound was called inactive in assay [7] and in assay [8].

For `CC12CC1(C)C(=O)N(c1cc(Cl)cc(Cl)c1)C2=O` (stereo unspecified), the outcome in assay [9], in [3], in assay [4], in assay [10], in [11] and in assay [12] was inactive. In addition, the outcome in [6], in assay [7], in assay [13], in assay [14], in [15] and in assay [16] was inactive. Further, the result in [17], in [18], in [8] and in assay [19] was inactive. Moreover, in [4], the AC50 was 2.03 µM (active) and 4.13 µM (active) and 2.07 µM (active).

Regarding `CC(C)(C)CC(C)(C)c1ccc(O)cc1`, the AC50 in assay [9] is 7.69 µM (active); in assay [4], 8.34 µM (active) and 7.58 µM (active) and 5.92 µM (active); in assay [6], 11.1 µM (active) and 4.81 µM (active) and 6.61 µM (active); in assay [13], 7.99 µM (active); in assay [14], 19.5 µM (active); in [15], 9.66 µM (active). The AC50 in [16] is 6.54 µM (active); in assay [17], 6.4 µM (active); in assay [20] it was 10.1 µM (active); in assay [18] it was 12.4 µM (active); in assay [19] it was 7.28 µM (active). Further, the compound was called inactive in assay [4], in [10], in assay [11], in [7] and in assay [8].

Take `Nc1cccc2ccccc12`: the half-maximal activity concentration (AC50) in assay [9] was 7.58 µM (active). Also, the result in assay [3], in assay [4], in [6], in [7], in [13] and in assay [14] was inactive. The result in assay [15], in assay [16], in assay [17], in [20] and in assay [19] was inactive.

Take `CCOC(=O)Nc1cccc(OC(=O)Nc2ccccc2)c1`: the compound was classed as inactive in [2], in assay [3], in assay [4], in assay [7] and in [8].

Turning to `O=P(O)(O)CN(CP(=O)(O)O)CP(=O)(O)O`, the result in assay [2], in assay [4], in [5], in assay [10], in assay [11] and in assay [6] was inactive. Also, in [8], the compound was classed as inactive.

`CCSC(C)CC1CC(=O)C(C(CC)=NOC/C=C/Cl)=C(O)C1` (stereo unspecified): the outcome in assay [2], in assay [9], in assay [5], in [12], in assay [7] and in assay [13] was inactive. Moreover, the outcome in assay [14], in [15], in assay [16], in assay [17], in assay [20] and in [19] was inactive. Further, the concentration at half-maximal activity (AC50) in assay [3] was 35.3 µM (active); in assay [4] it was 7.44 µM (active).

With `OCc1ccco1`, the AC50 in assay [9] was 19.8 µM (active); in [3] it was 39.7 µM (active). Moreover, the compound was called inactive in assay [4], in [10], in [11], in assay [13], in assay [14] and in assay [15]. Also, the result in assay [16], in [17], in [18], in assay [8] and in assay [19] was inactive.

In the case of `CN(C)P(=O)(N(C)C)N(C)C`, the compound was called inactive in assay [2], in [3], in assay [4] and in [7].

Source of the values: PubChem BioAssay (EPA / NIEHS).
